These compounds were tested on CLK1. Settings: concentration: 1 μM,replicates: in singlicate; n = 1.
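Also: KINOMEscan kinase panel screen.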

Compound | %Inh
Cc1n[nH]c2ccc(-c3cc(OC[C@@H](N)Cc4ccccc4)cnc3-c3ccoc3)cc12.O=C(O)C(F)(F)F.O=C(O)C(F)(F)F [GSK507358] | 38%
CC(C)Nc1cc(-c2ccc3c(N)n[nH]c3c2)nc(N)n1 [GSK2221681] | 74%
CNC(=O)c1ccccc1Sc1ccc2c(/C=C/c3ccccn3)n[nH]c2c1 | 0%
Cl.Cl.NC[C@H](Cc1ccc(C(F)(F)F)cc1)NC(=O)c1cc(Br)c(-c2ccnc3[nH]ccc23)s1 [GSK1487252] | 62%
Cl.Cl.Nc1nc(-c2ccc3c(N)n[nH]c3c2)cc(N2CCCC(NC(=O)c3ccccc3)C2)n1 (stereo not drawn) [GSK2286775] | 48%
O=C(NCCCN1CCOC1=O)c1cnc(NCc2cc(Cl)ccc2Cl)nc1NC1CCCC1 | 0%
CN(C)CC(O)COc1ccc(Nc2nccc(-c3cnn4nc(N5CCOCC5)ccc34)n2)cc1 (stereo not drawn) [GW767488] | 94.9%
Cc1ccc(-n2nc(C(C)(C)C)cc2NC(=O)Nc2ccc(OCCN3CCOCC3)c3ccccc23)cc1 [GW839464] | 22%
Cc1cc(C(=O)Nc2ccc(Oc3ccc4nc(NC(=O)C5CC5)cn4n3)cc2)nn1-c1ccccc1 | 5%
C=CC(=O)Nc1cc2c(Nc3ccc(F)c(Cl)c3)ncnc2cc1OCCCN1CCOCC1 [GW781483] | 99.7%
Cc1cc2cn[nH]c2cc1-c1cccc2c(N)c(C(N)=O)nnc12 | 22%
C[C@@H]1CCN(C(=O)CC#N)C[C@@H]1N(C)c1ncnc2[nH]ccc12 | 9%

Reference: paper PMC5540273 (PLoS ONE, 2017)
